According to PubChem BioAssay (NCI):
The panel holds about 83,000 compounds, 20% with a hit somewhere; the sample as a whole holds those more often.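 Compound tested at a single concentration for 48 hours in 96-well plates; a percent growth value below 10 was scored as active.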 Active and inactive are the calls of the source.

Test system: UO-31 renal
Assay: NCI-60 one-dose screen, 48 h (100 = growth as untreated, 0 = no growth, -100 = all killed)
Conditions: 10 µM unless noted

Compound | growth
N#CC1C(C#N)C2CCC1C1C2N1c1ccccc1 (stereo not given) | 72.3% (inactive)
CC(C)(NC(=O)O[C@@H]1CN2CCC1CC2)c1csc(-c2ccc(F)cc2)n1 | 81.1% (inactive)
CCC(C)(C)[C@H](NC(=O)[C@H]1CCCCN1C)C(=O)N(C)[C@H](C[C@@H](OC(C)=O)c1nc(C(=O)N[C@@H](Cc2ccccc2)C[C@H](C)C(=O)O)cs1)C(C)C | 32.9% (inactive)
C[C@]12CCc3sc(-c4ccccc4O)nc3C1=CC[C@@H]1[C@@H]2CC[C@]2(C)C(=O)CC[C@@H]12 | 85.8% (inactive)
CCOC(=O)N1CC1 | 80.7% (inactive)
N#CC1(C#N)C(c2ccc(N(CCCl)CCCl)cc2)OC23CCCCC2C1(C#N)C(=N)O3 (stereo not given) | 72.1% (inactive)
C=CCCCN=C=S | 70% (inactive)
Cc1cccc(N2CCN(C(C)C#N)CC2)c1 (stereo not given) | 84% (inactive)
O=C(Nc1ccc([N+](=O)[O-])cc1)C(Cl)(Cl)Cl | 87.3% (inactive)
COP(=S)(N1CC1)N1CC1 | 84.3% (inactive)
O=C(N/N=C\c1ccc(N(CCCl)CCCl)cc1)c1cccc([N+](=O)[O-])c1 | 90.6% (inactive)
CC(=O)OC[C@]1(C)C=C2C(=O)[C@](C)(O)C3(CC3)C(C)=C2[C@H]1O | -47.3% (active)
CS(=O)(=O)CCN1CC2CCCC(C2)C1 | 96.9% (inactive)
CCOC(=O)[C@@H](C)C[C@H](Cc1ccccc1)NC(=O)c1csc([C@@H](C[C@H](C(C)C)N(C)C(=O)[C@@H](NC(=O)[C@H]2C[C@H](O)CCN2C)C(C)C)OC(C)=O)n1 | 36.1% (inactive)
CNCc1cccnc1 | 93.9% (inactive)
Cn1cc(C=O)c2nccnc21 | 106% (inactive)
Cc1cc(N(CCCl)CCCl)ccc1C=Nc1ccccc1-c1ccccc1 | 59.5% (inactive)
CNC(=O)Oc1ccc2c(c1)OCO2 | 98.1% (inactive)
COc1ccc(N(CC(=O)NCCC[Te]c2ccccc2)C(=O)CCSC2=C(C)C(=O)c3ccccc3C2=O)cc1 | -29.3% (active)
Cn1cccc1C1CC(=O)N(CCC[Se]C#N)C1=O (stereo not given) | -75.9% (active)
CC1(C)[C@H](O)[C@H](F)C[C@@]2(C)Oc3ccc(C(=O)Nc4ccc5c(c4)NC(=O)C54CCN(CCCCC#N)CC4)cc3C[C@H]12 | 31.5% (inactive)
CCOC(=O)[C@@H](C)C[C@H](Cc1ccccc1)NC(=O)c1nc([C@@H](C[C@H](C(C)C)N(C)C(=O)[C@@H](NC(=O)[C@H]2CCCCN2C)C(C)C)OC(C)=O)sc1CCOCc1ccccc1 | -56.3% (active)
C[C@]12CCc3sc(-c4cccc(F)c4)nc3C1=CC[C@@H]1[C@@H]2CC[C@]2(C)C(=O)CC[C@@H]12 | 1.08% (active)
COC(=O)[C@H](C[C@H](Cc1ccccc1)NC(=O)c1csc([C@@H](C[C@H](C(C)C)N(C)C(=O)[C@@H](NC(=O)[C@H]2CCCCN2C)C(C)C)OC(C)=O)n1)NC(=O)OCc1ccccc1 | 32.3% [8.5 µM] (inactive)
C[C@]12CC[C@H]3[C@@H](C[C@@H]4SC(Nc5ccccc5)=N[C@@]45CC(O)CC[C@]35C)[C@@H]1CCC2O (stereo not given in full) | 26.1% (inactive)
